Tau filament bind = binders of human tau filaments; Potency, µM (highest dose often 57.1 µM), inactives show at the top dose activity change, negative = inhibition; hit rate 2% among 71,000; recombinant tau filaments, thioflavin S fluorescence, 15 h; filaments grown with octadecylsulfate alongside compound;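 also: potency is read from the fitted curve at half-maximal effect; % is scaled to controls: 0 for no effect and ±100 for the full control effect; actives lower thioflavin S fluorescence by blocking filaments or displacing dye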
Target sequence (P10636 whole entry, looked up): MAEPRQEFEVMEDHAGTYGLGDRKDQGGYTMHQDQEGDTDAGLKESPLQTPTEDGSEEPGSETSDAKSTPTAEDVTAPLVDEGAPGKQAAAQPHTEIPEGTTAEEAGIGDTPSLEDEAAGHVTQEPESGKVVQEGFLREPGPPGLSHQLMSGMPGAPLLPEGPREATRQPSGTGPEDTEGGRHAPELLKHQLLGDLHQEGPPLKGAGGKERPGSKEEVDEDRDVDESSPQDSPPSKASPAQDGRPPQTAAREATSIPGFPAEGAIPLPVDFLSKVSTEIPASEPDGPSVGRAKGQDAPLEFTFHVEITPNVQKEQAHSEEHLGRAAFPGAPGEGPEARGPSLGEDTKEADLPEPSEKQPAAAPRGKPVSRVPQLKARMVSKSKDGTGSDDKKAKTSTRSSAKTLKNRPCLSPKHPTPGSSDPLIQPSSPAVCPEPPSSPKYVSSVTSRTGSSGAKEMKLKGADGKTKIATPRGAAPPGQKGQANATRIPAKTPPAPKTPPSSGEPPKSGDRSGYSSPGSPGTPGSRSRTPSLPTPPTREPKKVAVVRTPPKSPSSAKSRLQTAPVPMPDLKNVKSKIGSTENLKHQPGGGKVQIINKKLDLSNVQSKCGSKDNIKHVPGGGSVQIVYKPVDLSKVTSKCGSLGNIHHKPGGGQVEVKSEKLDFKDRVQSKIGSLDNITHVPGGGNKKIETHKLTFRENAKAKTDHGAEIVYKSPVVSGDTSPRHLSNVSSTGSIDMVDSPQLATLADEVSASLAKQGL
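His-tagged recombinant human tau (exons 2, 3 and 10 included), 1 uM, was induced to fibrillize by 30 uM sodium octadecylsulfate with compound present. After 15 h at 37 C, thioflavine S fluorescence (ex 450, em 510 nm) was read.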
DNA Pol III inh = DNA polymerase III holoenzyme inhibition | reconstituted DNA polymerase III holoenzyme replication, biochemical | Potency, µM (highest dose often 57.1 µM), without a hit: at the highest dose activity change, negative = inhibition | hit rate 0.25% among 71,000; also: potency is read from the fitted curve at half-maximal effect; % is scaled to controls: 0 for no effect and ±100 for the full control effect
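Reconstituted *E. coli* holoenzyme (0.35 nM Pol III, 1 nM beta, 154 nM SSB, 2 nM primase) was preincubated with compound for 15 min at RT. Synthesis on 1.4 nM ssM13Gori ran 35 min, then was stopped with PicoGreen/EDTA and read as dsDNA fluorescence.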
15-hLO inh = inhibitors of human 15-lipoxygenase (ALOX15); purified 15hLO-1, xylenol orange hydroperoxide absorbance; Potency, µM (series often up to 57.1 µM), without a hit: top-dose activity change, negative = inhibition, hits mostly inhibitors; hit rate 1.4% among 74,000; also: potency is read from the fitted curve at half-maximal effect; % is scaled to controls: 0 for no effect and ±100 for the full control effect; nearly all actives have a fitted effect of over 55% in size
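Purified human 15hLO-1 (40 nM final) in 25 mM Hepes pH 7.5, 0.01% Triton X-100 was preincubated with compound 15 min at room temperature, then reacted 6 min with 50 uM arachidonic acid; hydroperoxide detected by Fe-XO, 573/405 nm absorbance ratio.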
TsaE inh = YjeE (TsaE) inhibition, E. coli. purified YjeE enzyme, qHTS inhibition assay. hit rate 0.05% among 71,000. P0AF67. Potency, µM. AID 605
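Purified YjeE (10 uM) with BODIPY Texas Red-labeled ADP probe (2 uM); compounds pin-transferred, 15 min at room temperature. Binding inhibition read as decreased fluorescence polarization; ADP titration as control.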
Hsp90 Hop PPI = changes Hsp90-Hop TPR2A binding signal, up or down. AlphaScreen TPR2A-His6 binding biotin-Hsp90 C-terminal peptide. Potency, µM (doses to about 57 µM), for the others: at the top dose activity change, negative = inhibition. hit rate 0.44% among 71,000. AID 595; active = well fitted curve in either direction with a large enough effect; inconclusive = small, poorly fitted or top-dose-only effect, or another doubt; also: potency is read from the fitted curve at half-maximal effect; % is scaled to controls: 0 for no effect and ±100 for the full control effect
Hsp90-TPR2A inh = confirmation and counter-screen of Hsp90 TPR2A co-chaperone interaction disrupters; AlphaScreen TPR2A-His6 / biotin-Hsp90 peptide binding; shares compounds with Hsp90 Hop PPI; activity, negative = inhibition, % at 40 µM or 46 µM, hits read low; AID 632; hit rate 100% among 45;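 active = compound lowering the Hsp90 and TPR2A binding signal, whether or not the linker counterscreen also flagged it as an artifact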
* hit, by the source's call; i = inactive; ? = inconclusive; . = not tested or not shown; + = active, no number; ! = not confirmed by another sample; [ ] = another dose, or the depositor's remark. Compounds with a hit are over-represented: about 3.3% of the library has one in this group of screens. Unless noted, calls follow the shape of the dose curve; as a rule, active = well fitted curve in the direction sought with a large enough effect; inconclusive = small, poorly fitted or top-dose-only effect, or another doubt; inactive = no such curve, though single readings can be large; an effect the other way counts as inactive or inconclusive.

SMILES | Tau filament bind | DNA Pol III inh | 15-hLO inh | TsaE inh | Hsp90 Hop PPI | others
CCn1c(N)c(C(=O)NC)sc1=S | -6% | -1% | 4µM* | i | -3%
OC[C@H]1CCCN2CCCC[C@@H]12 | ? | -4% | . | i | -7%
O=c1ccc2cc(O[C@@H]3O[C@@H](CO)[C@@H](O)[C@@H](O)[C@H]3O)c(O)cc2o1 | ? | -8% | . | i | -4%
CC[C@@]12CCCN3CC[C@@]4(c5ccc(OC)c(O)c5N(C(C)=O)[C@H]4CC1)[C@H]32 | 32% | -6% | . | i | -2%
O=c1[nH]c(=O)n(Cc2ccccc2)c(O)c1C=NCCCn1ccnc1 | 0% | -4% | 13% | i | 16µM*
N[C@H](Cn1cc(I)c(=O)[nH]c1=O)C(=O)O | -2% | -7% | . | i | -4%
C[N+]1(C)[C@@H]2CC[C@H]1CC(OC(=O)c1c[nH]c3ccccc13)C2 (stereo partly drawn) | -9% | -3% | 16µM* | i | -9%
CC1/C=C/C=C/CC/C=C/C=C/C=C/C=C/C(OC2OC(C)C(O)C(N)C2O)CC2O[C@](O)(CC(O)C(O)CCC(O)CC(O)CC(O)CC(=O)OC(C)C(C)C1O)CC(O)C2C(=O)O (stereo partly drawn) | . | . | -9% | . | .
CN1CCN(c2ccc(NC(=O)C(C)(C)C)cc2)CC1 | 4% | -2% | 6% | i | 0%
Cn1ncnc2c(=O)n(C)c(=O)nc1-2 | 12% | 0% | -12% | i | 0.79µM* | Hsp90-TPR2A inh=+
COCc1cc(C)c(C#N)c(=S)[nH]1 | 3% | 3% | 1.6µM* | i | 0%
N#CS.N=C=S.N=C=S.[Cu].[NH2-].[NH2-].[NH2-].[NH2-].c1ccc2ncccc2c1 | -4%[11.4 µM] | -9%[11.4 µM] | 2.5µM* | i | 0%[11 µM]
COC1=C[C@H]2[C@@H]3Cc4ccc(OC)c(O)c4[C@@]2(CCN3C)CC1=O | ? | -7% | . | i | -7%
Nc1ccccc1O.O.O=C(O)[C@H]1[O][Sb][O][C@H]1C(=O)O | -13%[11.4 µM] | 8%[11.4 µM] | -24%[11.4 µM] | i | -4%[11 µM]
CN[C@H]1[C@H]2[C@H]3CCN2C[C@@H]1O3 | ? | -4% | . | i | 0%
O=C1C(Cl)=C(Cl)C(=O)C(Cl)=C1Cl | 3% | -11% | 0.16µM* | ? | -5%
Cc1cc2c(C(C)C)c(O)c(O)c(C=O)c2c(O)c1-c1c(C)cc2c(C(C)C)c(O)c(O)c(C=O)c2c1O | 1µM* | -14% | ? | 100µM*! | ?
C=C(C)[C@@H]1CN[C@H](C(=O)O)[C@H]1CC(=O)O | -1% | -6% | . | i | -6%
O=C(NC(=O)c1c(F)cccc1F)Nc1cc(Cl)c(OC(F)(F)C(F)C(F)(F)F)cc1Cl (stereo not drawn) | . | . | 16µM* | . | .
